The full data set covers some 7,900 targets. This sample favours those with a hit. About 0.6% of all pairs of compound and target were hits. Values without a mark were called inactive.
Assays:
Experiment in all cases: log2 fold change, soluble protein after heating vs DMSO (PISA); higher = thermal stabilisation; K562 cells, 10 uM, 30 min; active = over 0.2 and 3.5 SD of the protein, either way, in both replicates (recomputed)
[1] = compound: CC1=C(C=C(C=C1)NC(=O)C2=CC(=CC=C2)C(C)(C)C#N)NC3=CC4=C(C=C3)N=CN(C4=O)C
Outline: (§1)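 Values are thermal stability changes relative to control samples and are taken from duplicates. They are stated as log2 fold changes. Before quantification by TMTpro 16plex LC-MS/MS with equalised channel sums, K562 cells at 2×10^6 cells/mL were treated with 10 μM compound for 30 min, heated in aliquots for 3 min across 48°C-58°C, pooled, extracted in PBS with 0.5% NP-40 at 4°C, and centrifuged at 21,000xg for 90 min to give the soluble supernatant.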

[2] = compound: CC1=C(C=C(C=C1)NC(=O)C2=CC(=CC=C2)N(C)C)NC(=O)C3=CC=C(C=C3)O
Outline: as §1

[3] = compound: CC1=CC=C(C=C1)SC2=C3C=C(SC3=CN=C2)C(=O)N
Outline: as §1

[4] = compound: CC1=NC(=CC=C1)C2=C(N=C(N2)C(C)(C)C)C3=CC4=NC=CN=C4C=C3
Outline: as §1

[5] = compound: CCCCN(Cc1ccc(C(=O)NO)cc1)C(=O)Nc1ccccc1 [Nexturastat A]
Outline: as §1

[6] = compound: CCCS(=O)(=O)Nc1ccc(F)c(C(=O)c2c[nH]c3ncc(-c4ccc(Cl)cc4)cc23)c1F [vemurafenib]
Outline: as §1

[7] = compound: CCCS(=O)(=O)Nc1ccc(F)c(C(=O)c2c[nH]c3ncc(Cl)cc23)c1F
Outline: as §1

[8] = compound: CCCc1cc(C)[nH]c(=O)c1CNC(=O)c1cc(-c2ccnc(N3CCN(C)CC3)c2)cc2c1cnn2C(C)C
Outline: as §1

[9] = compound: CCN(CC)Cc1ccc2cc(COC(=O)Nc3ccc(C(=O)NO)cc3)ccc2c1 [givinostat]
Outline: as §1

[10] = compound: CCN(CCCOc1ccc2c(Nc3cc(CC(=O)Nc4cccc(F)c4)[nH]n3)ncnc2c1)CCOP(=O)(O)O [barasertib]
Outline: as §1

[11] = compound: CC[C@@H]1C(=O)N(C)c2cnc(Nc3ccc(C(=O)NC4CCN(C)CC4)cc3OC)nc2N1C1CCCC1
Outline: as §1

[12] = compound: CC[C@@H]1C(=O)N(C)c2cnc(Nc3ccc(C(=O)N[C@H]4CC[C@H](N5CCN(CC6CC6)CC5)CC4)cc3OC)nc2N1C(C)C [volasertib]
Outline: as §1

[13] = compound: CC[C@H](C)N1C=C(C2=C(C=C(C=C21)C3=CN=C(C=C3)N4CCNCC4)C(=O)NCC5=C(C=C(NC5=O)C)C)C
Outline: as §1

[14] = compound: CC[C@H](C)[C@@H](C(=O)N[C@@H]([C@@H](C)O)C(=O)N[C@@H](CC(C)C)C(=O)[C@]1(CO1)C)NC(=O)[C@H]([C@@H](C)CC)N(C)C(=O)C [epoxomicin]
Outline: as §1

[15] = compound: CCn1c(C(=O)N(C2CC2)C2CC2)cc2c3c(ncn3C)c(Nc3cc(C)n(C)n3)nc21
Outline: as §1

[16] = compound: CCn1cc(-c2ccnc3[nH]c(-c4cccc(CN(C)C)c4)cc23)c(-c2ccc(NC(=O)N(C)C)cc2)n1
Outline: as §1

[17] = compound: CN(C)CC(=O)Nc1ccc2[nH]c(=O)c3ccccc3c2c1
Outline: as §1

[18] = compound: CN(CCOC1=CC=C(C=C1)C[C@H]2C(=O)NC(=O)S2)C3=CC=CC=N3 (racemic) [rosiglitazone]
Outline: as §1

[19] = compound: CN1C2=C(C3=C1C(=O)N(N=C3)CC4=CC(=CC=C4)N)SC(=C2)S(=O)C
Outline: as §1

[20] = compound: CN1CCC(CNc2ccc3ncc(-c4cccc(OC(F)(F)F)c4)n3n2)CC1
Outline: as §1

Sequence of UniProt Q8IY95 (Q8IY95 whole entry, looked up): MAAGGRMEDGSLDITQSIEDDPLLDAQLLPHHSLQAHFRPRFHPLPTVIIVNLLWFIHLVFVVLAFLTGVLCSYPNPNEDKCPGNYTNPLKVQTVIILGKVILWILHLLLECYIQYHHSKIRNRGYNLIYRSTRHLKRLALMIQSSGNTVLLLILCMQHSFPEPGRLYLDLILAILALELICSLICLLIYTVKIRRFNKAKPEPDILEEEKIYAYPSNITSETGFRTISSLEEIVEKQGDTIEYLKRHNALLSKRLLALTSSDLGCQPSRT
Sequence of UniProt Q9BUB7 (Q9BUB7 whole entry, looked up): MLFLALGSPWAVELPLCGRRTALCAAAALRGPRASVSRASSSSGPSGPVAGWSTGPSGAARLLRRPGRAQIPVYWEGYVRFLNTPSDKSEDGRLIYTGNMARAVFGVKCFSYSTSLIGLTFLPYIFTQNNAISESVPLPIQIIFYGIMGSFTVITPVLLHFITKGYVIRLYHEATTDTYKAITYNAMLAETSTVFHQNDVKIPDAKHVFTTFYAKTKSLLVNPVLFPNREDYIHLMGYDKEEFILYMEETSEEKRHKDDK
Sequence of UniProt Q8IZ69 (Q8IZ69 whole entry, looked up): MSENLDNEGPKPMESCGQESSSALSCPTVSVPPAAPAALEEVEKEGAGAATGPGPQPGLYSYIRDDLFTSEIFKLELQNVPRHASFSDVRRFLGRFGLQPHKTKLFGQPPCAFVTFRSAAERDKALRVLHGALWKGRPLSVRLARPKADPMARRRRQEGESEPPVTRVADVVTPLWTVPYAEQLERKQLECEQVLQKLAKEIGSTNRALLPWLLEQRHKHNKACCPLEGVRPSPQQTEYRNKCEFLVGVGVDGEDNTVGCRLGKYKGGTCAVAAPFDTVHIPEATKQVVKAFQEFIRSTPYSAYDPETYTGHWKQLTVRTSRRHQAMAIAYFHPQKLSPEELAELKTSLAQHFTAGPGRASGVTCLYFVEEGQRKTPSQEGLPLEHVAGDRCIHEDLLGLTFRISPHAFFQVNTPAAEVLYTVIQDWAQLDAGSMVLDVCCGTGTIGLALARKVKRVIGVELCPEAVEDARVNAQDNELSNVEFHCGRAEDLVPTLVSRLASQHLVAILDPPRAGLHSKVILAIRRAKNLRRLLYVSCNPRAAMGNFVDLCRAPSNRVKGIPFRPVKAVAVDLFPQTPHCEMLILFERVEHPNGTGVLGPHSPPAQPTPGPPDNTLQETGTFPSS
Sequence of UniProt P54578 (P54578 whole entry, looked up): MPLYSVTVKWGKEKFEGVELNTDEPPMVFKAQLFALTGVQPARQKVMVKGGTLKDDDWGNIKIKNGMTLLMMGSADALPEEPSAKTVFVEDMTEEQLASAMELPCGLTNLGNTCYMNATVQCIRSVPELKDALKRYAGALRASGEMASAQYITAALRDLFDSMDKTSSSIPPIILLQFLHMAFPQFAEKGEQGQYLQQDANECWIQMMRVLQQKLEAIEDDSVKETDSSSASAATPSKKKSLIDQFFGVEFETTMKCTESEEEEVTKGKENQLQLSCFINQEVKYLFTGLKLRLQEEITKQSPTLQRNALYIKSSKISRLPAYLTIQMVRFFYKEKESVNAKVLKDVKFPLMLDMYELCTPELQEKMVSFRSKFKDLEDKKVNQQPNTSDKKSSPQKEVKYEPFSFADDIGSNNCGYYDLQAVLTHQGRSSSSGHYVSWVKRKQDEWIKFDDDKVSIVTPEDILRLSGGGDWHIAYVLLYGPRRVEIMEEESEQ
Sequence of UniProt P51809 (P51809 whole entry, looked up): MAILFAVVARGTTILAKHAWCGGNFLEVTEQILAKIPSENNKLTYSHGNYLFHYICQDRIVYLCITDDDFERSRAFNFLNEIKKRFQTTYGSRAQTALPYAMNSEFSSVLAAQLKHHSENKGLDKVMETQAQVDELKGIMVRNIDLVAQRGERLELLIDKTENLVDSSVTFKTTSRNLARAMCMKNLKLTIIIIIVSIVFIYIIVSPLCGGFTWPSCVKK
Sequence of UniProt P12956 (P12956 whole entry, looked up): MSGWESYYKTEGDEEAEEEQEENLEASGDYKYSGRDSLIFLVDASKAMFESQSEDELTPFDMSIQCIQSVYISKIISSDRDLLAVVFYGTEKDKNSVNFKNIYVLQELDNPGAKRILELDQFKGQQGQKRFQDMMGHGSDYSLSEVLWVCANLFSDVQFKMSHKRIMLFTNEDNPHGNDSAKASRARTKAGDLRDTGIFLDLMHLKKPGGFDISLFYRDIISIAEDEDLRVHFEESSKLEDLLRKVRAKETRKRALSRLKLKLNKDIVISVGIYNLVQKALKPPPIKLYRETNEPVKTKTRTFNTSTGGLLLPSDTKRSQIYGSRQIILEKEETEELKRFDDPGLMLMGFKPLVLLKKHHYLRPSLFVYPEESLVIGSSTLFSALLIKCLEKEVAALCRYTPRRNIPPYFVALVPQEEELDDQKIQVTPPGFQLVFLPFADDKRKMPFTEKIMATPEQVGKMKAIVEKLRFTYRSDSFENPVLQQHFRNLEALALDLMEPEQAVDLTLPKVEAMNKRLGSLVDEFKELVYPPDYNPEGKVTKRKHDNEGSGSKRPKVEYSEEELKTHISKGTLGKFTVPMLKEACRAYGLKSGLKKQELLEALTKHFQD
Sequence of UniProt Q9H270 (Q9H270 whole entry, looked up): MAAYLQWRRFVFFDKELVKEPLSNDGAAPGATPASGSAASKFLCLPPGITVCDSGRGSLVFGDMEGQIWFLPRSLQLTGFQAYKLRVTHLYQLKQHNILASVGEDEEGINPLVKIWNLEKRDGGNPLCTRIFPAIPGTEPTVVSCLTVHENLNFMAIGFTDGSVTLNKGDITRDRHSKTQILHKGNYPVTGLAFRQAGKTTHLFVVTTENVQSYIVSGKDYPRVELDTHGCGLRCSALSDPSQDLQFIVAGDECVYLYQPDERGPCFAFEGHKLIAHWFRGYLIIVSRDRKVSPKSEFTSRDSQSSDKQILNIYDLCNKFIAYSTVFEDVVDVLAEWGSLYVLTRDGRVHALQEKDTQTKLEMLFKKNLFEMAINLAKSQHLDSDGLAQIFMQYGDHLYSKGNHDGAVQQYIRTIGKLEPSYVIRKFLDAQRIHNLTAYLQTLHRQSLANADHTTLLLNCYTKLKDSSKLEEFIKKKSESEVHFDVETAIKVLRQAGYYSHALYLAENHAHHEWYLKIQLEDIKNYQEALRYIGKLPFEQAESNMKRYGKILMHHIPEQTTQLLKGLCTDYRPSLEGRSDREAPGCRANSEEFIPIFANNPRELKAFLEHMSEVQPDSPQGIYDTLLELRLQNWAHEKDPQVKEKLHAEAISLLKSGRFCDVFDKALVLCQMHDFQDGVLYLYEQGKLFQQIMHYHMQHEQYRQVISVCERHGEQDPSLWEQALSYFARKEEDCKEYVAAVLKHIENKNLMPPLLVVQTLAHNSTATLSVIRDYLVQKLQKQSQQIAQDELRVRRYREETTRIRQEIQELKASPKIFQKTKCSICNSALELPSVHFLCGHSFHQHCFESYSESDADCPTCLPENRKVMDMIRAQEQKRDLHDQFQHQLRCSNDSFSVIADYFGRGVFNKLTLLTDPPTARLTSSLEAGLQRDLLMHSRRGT
Sequence of UniProt Q53S58 (Q53S58 whole entry, looked up): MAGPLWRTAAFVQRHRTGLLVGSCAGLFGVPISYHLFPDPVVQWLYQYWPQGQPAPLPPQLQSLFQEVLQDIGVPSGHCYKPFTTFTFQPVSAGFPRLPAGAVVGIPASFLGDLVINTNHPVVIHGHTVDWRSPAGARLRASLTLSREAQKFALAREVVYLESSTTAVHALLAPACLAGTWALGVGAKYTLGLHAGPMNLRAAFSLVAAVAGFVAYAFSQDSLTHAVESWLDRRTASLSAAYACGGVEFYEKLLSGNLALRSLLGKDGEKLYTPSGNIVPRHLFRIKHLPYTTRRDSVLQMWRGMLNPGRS
Sequence of UniProt A5PLN9 (A5PLN9 whole entry, looked up): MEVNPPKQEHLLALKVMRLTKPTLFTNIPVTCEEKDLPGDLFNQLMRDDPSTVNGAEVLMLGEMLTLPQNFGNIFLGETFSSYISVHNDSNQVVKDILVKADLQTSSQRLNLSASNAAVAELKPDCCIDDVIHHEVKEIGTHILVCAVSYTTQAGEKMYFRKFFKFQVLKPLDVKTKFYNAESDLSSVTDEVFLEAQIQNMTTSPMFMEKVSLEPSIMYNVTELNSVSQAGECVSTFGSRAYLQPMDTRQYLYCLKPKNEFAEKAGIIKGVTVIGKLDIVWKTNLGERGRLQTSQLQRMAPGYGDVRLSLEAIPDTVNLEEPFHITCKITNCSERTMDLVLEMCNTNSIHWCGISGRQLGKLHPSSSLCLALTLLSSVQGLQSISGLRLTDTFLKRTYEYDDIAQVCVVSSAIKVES
Sequence of UniProt Q9NP79 (Q9NP79 whole entry, looked up): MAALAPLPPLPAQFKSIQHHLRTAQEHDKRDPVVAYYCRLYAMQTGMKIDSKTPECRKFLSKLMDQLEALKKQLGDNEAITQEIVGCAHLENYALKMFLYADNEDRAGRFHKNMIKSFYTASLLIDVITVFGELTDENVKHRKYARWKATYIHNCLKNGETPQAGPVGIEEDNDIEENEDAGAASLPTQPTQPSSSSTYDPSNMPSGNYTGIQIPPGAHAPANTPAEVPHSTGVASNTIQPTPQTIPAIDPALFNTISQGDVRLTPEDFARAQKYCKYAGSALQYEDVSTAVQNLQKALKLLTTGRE
Sequence of UniProt O43396 (O43396 whole entry, looked up): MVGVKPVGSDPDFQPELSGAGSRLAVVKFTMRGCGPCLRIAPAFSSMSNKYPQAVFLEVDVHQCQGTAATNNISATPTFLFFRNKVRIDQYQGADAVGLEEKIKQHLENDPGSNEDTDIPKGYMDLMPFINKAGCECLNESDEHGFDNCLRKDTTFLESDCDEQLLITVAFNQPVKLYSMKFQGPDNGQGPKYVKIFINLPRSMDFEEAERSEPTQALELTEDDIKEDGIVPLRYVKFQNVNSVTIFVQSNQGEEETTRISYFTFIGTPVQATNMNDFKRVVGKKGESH
Sequence of UniProt O95379 (O95379 whole entry, looked up): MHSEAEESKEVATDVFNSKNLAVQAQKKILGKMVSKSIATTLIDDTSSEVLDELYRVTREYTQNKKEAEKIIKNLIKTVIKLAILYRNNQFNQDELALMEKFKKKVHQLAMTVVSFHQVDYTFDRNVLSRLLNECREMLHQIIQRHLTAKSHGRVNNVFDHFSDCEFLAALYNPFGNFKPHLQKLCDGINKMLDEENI

| Target | log2 fold change [1] | log2 fold change [2] | log2 fold change [3] | log2 fold change [4] | log2 fold change [5] | log2 fold change [6] | log2 fold change [7] | log2 fold change [8] | log2 fold change [9] | log2 fold change [10] | log2 fold change [11] | log2 fold change [12] | log2 fold change [13] | log2 fold change [14] | log2 fold change [15] | log2 fold change [16] | log2 fold change [17] | log2 fold change [18] | log2 fold change [19] | log2 fold change [20] |
| --- | --- | --- | --- | --- | --- | --- | --- | --- | --- | --- | --- | --- | --- | --- | --- | --- | --- | --- | --- | --- |
| TMEM177 (UniProt Q53S58) | 0.043 | 0.045 | -0.008 | 0.048 | -0.092 | 0.05 | 0.05 | -0.038 | 0.005 | -0.019 | -0.092 | 0.051 | 0.047 | -0.052 | 0.002 | 0.048 | 0.219 | 0.035 | -0.103 | -0.075 |
| VAMP7 (UniProt P51809) | -0.014 | 0.011 | 0.053 | 0.005 | -0.069 | 0.022 | -0.01 | -0.016 | 0.011 | 0.017 | -0.057 | -0.019 | 0.009 | 0.045 | 0.012 | -0.026 | 0.014 | -0.022 | -0.07 | -0.181 |
| VPS11 (UniProt Q9H270) | 0.016 | -0.003 | 0.002 | 0.076 | 0.107 | 0.016 | 0.073 | 0.031 | -0.058 | 0.017 | -0.284 (active) | -0.53 (active) | 0.14 | 0.025 | -0.097 | -0.074 | 0.059 | 0.077 | 0.03 | -0.244 |
| USP14 (UniProt P54578) | 0.023 | -0.018 | 0.01 | 0.034 | -0.069 | 0.021 | 0.093 | 0.012 | -0.006 | 0.032 | -0.08 | -0.197 | 0.053 | 0.106 | -0.005 | -0.011 | 0.003 | 0.007 | -0.082 | -0.072 |
| TMEM120A (UniProt Q9BXJ8) | 0.181 | 0.007 | 0.115 | -0.004 | -0.259 | 0.06 | 0.085 | -0.007 | 0.116 | -0.006 | 0.127 | -0.053 | 0.119 | 0.198 | -0.011 | -0.128 | 0.015 | 0.149 | -0.061 | 0.07 |
| USP3 (UniProt Q9Y6I4) | 0.026 | -0.016 | 0.085 | 0.069 | 0.01 | 0.112 | 0.192 | -0.069 | -0.022 | 0.067 | -0.173 | -0.325 | 0.04 | -0.083 | -0.051 | -0.037 | 0.063 | 0.094 | -0.077 | -0.379 (active) |
| TXNL1 (UniProt O43396) | 0.02 | -0.105 | 0.007 | 0.098 | 0.117 | 0.037 | 0.079 | 0.015 | 0.114 | 0.045 | -0.104 | -0.163 | 0.044 | 0.295 (active) | -0.018 | -0.031 | 0.027 | 0.01 | -0.018 | 0.011 |
| TRAPPC13 isoform 5 (UniProt A5PLN9) | 0.022 | 0.008 | 0.006 | 0.043 | 0.024 | 0.074 | 0.113 | 0.095 | 0.025 | 0.002 | -0.055 | -0.34 | 0.044 | -0.014 | -0.072 | -0.068 | 0.078 | 0.087 | 0.042 | -0.187 |
| XRCC6 (UniProt P12956) | 0.046 | -0.051 | 0.022 | 0.033 | -0.023 | 0.059 | 0.138 | 0.025 | 0.116 | 0.086 | -0.205 | -0.515 (active) | 0.095 | 0.072 | -0.032 | 0.008 | 0.071 | 0.07 | -0.014 | -0.172 |
| VPS33B (UniProt Q9H267) | -0.05 | -0.037 | -0.015 | -0.02 | 0.032 | 0.087 | 0.069 | 0.111 | 0.029 | 0.088 | -0.129 | -0.378 | 0.284 (active) | 0.022 | -0.065 | -0.039 | 0.048 | 0.073 | 0.091 | -0.218 |
| TRAPPC8 (UniProt Q9Y2L5) | 0.079 | -0.036 | -0.009 | -0.022 | 0.024 | 0.026 | 0.066 | 0.012 | 0.066 | 0.033 | -0.092 | -0.287 (active) | 0.077 | 0.033 | -0.023 | -0.073 | 0.015 | 0.059 | 0.04 | -0.099 |
| TRMT2A (UniProt Q8IZ69) | 0.083 | -0.02 | -0.009 | 0.005 | 0.013 | 0.022 | -0.032 | 0.085 | -0.123 | -0.003 | 0.01 | 0.016 | 0.044 | -0.083 | 0.086 | -0.003 | 0.034 | -0.001 | 0.1 | -0.198 |
| VTA1 (UniProt Q9NP79) | 0.011 | -0.019 | 0.044 | 0.034 | -0.041 | 0.042 | 0.082 | -0.065 | -0.005 | 0.041 | -0.172 | -0.291 (active) | 0.06 | 0.024 | 0.026 | -0.045 | 0.048 | 0.016 | -0.041 | -0.079 |
| TMEM192 (UniProt Q8IY95) | 0.013 | -0.032 | 0.026 | -0.028 | 0.004 | -0.006 | -0.026 | -0.014 | -0.038 | -0.005 | -0.139 | -0.061 | -0.025 | -0.04 | 0.074 | 0.046 | -0.024 | 0.008 | 0.025 | -0.408 (active) |
| TMEM70 (UniProt Q9BUB7) | 0.006 | 0.051 | 0.051 | 0.005 | -0.012 | -0.011 | 0.029 | -0.053 | -0.164 | 0.047 | 0.005 | 0.064 | -0.017 | 0.001 | 0.257 (active) | -0.055 | 0.001 | 0.021 | -0.048 | -0.288 (active) |
| TNFAIP8 isoform 4 (UniProt O95379) | -0.019 | -0.013 | -0.021 | 0.051 | -0.102 | 0.014 | -0.102 | -0.052 | 0.003 | 0.065 | -0.015 | -0.414 | 0.053 | 0.041 | 0.07 | -0.088 | 0.022 | 0.001 | -0.084 | -0.125 |
